Test results: PubChem BioAssay AID1159580 (chemical genetic matrix, 2015)
Values joined by “and” are separate entries in the source; they are usually repeats but may differ in a detail not shown here. Identical values can stand only once. Screen size: about 5,500 compounds; about 2,000 (36%) were called active. About 18% were inconclusive and are not listed. Rule as the data show it: active = normalized growth mostly below about 0.91 (no sharp cut-off); inconclusive = no clear call, values can overlap the other calls; inactive = mostly above about 0.92. The list shows a part of the results.

Test: chemical genetic growth profiling, strain panel (AID 1159580);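 also: tested at 20 µM; growth read once vehicle control cultures reached saturation at 30 °C; 1 = growth at the plate median or of vehicle wells; lower values mean less growth of the strain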
Conditions: S. cerevisiae deletion strains, growth OD

Measured: normalized growth

CC[N+]1(C)CCCC(OC(=O)C(O)(c2ccccc2)c2ccccc2)C1 (stereo not given)
inactive: locus YAL013W, strain DEP1, stronger effect = lower value 1.01 | locus YAL021C, strain ccr4, stronger effect = lower value 1.01 | locus YAL026C, strain drs2, stronger effect = lower value 1.03 | locus YAL030W, strain snc1, stronger effect = lower value 1.02 | locus YBL061C, strain skt5, stronger effect = lower value 1.03 | locus YBR009C, strain hhf1, stronger effect = lower value 1.02 | locus YBR021W, strain FUR4, stronger effect = lower value 1.02 | locus YBR023C, strain chs3, stronger effect = lower value 1.02 | locus YBR171W, strain sec66, stronger effect = lower value 1.03 | locus YBR229C, strain ROT2, stronger effect = lower value 1.01 | locus YBR231C, strain swc5, stronger effect = lower value 1.03 | locus YBR279W, strain paf1, stronger effect = lower value 1.02 | locus YCL011C, strain gbp2, stronger effect = lower value 1.03 | locus YCL016C, strain dcc1, stronger effect = lower value 1.01 | locus YCL029C, strain bik1, stronger effect = lower value 1.02 | locus YCL061C, strain MRC1, stronger effect = lower value 1.02 | locus YCL069W, strain vba3, stronger effect = lower value 1.03 | locus YCR088W, strain abp1, stronger effect = lower value 1.02 | locus YDL005C, strain med2, stronger effect = lower value 1.03 | locus YDL035C, strain GPR1, stronger effect = lower value 1.02 | locus YDL040C, strain nat1, stronger effect = lower value 1.01 | locus YDL074C, strain BRE1, stronger effect = lower value 1 | locus YDL101C, strain DUN1, stronger effect = lower value 1.01 | locus YDL134C, strain PPH21, stronger effect = lower value 1.02 | locus YDL185W, strain tfp1, stronger effect = lower value 1.01 | locus YDL192W, strain arf1, stronger effect = lower value 1.02 | locus YDR001C, strain nth1, stronger effect = lower value 1.02 | locus YDR069C, strain doa4, stronger effect = lower value 1.03 | locus YDR101C, strain arx1, stronger effect = lower value 1.02 | locus YDR137W, strain rgp1, stronger effect = lower value 1.07 | locus YDR159W, strain sac3, stronger effect = lower value 1 | locus YDR162C, strain NBP2, stronger effect = lower value 1.01 | locus YDR195W, strain ref2 1.01 | locus YDR297W, strain sur2, stronger effect = lower value 1.02 | locus YDR318W, strain mcm21, stronger effect = lower value 1 | locus YDR334W, strain swr1, stronger effect = lower value 1.03 | locus YDR335W, strain msn5, stronger effect = lower value 1.03 | locus YDR388W, stronger effect = lower value 1.02 | locus YDR392W, strain spt3, stronger effect = lower value 0.931 | locus YDR502C, strain sam2, stronger effect = lower value 1.01 | locus YEL003W, strain gim4, stronger effect = lower value 1.02 | locus YEL037C, strain rad23, stronger effect = lower value 1.02 | locus YEL061C, strain CIN8 (second series), stronger effect = lower value 1.02 | locus YEL061C, strain CIN8, stronger effect = lower value 1.01 | locus YER015W, strain faa2, stronger effect = lower value 1.02 | locus YER016W, strain bim1, stronger effect = lower value 1.02 | locus YER110C, stronger effect = lower value 1.02 | locus YER111C, strain swi4, stronger effect = lower value 1.03 | locus YER155C, strain BEM2 (second series), stronger effect = lower value 1.01 | locus YER155C, strain BEM2, stronger effect = lower value 1 | locus YER167W, strain BCK2, stronger effect = lower value 1.01 | locus YFR010W, strain ubp6, stronger effect = lower value 1.03 | locus YGL078C, strain dbp3, stronger effect = lower value 1.02 | locus YGL086W, strain mad1, stronger effect = lower value 1 | locus YGL167C, strain pmr1, stronger effect = lower value 1.03 | locus YGL173C, strain kem1, stronger effect = lower value 1.04 | locus YGL227W, strain vid30, stronger effect = lower value 1.03 | locus YGL240W, strain doc1, stronger effect = lower value 1.03 | locus YGL248W, strain PDE1, stronger effect = lower value 1 | locus YGL253W, strain hxk2, stronger effect = lower value 1.03 | locus YGR078C, strain PAC10, stronger effect = lower value 1 | locus YGR135W, strain pre9, stronger effect = lower value 1.02 | locus YGR229C, strain SMI1, stronger effect = lower value 1.01 | locus YGR252W, strain gcn5, stronger effect = lower value 1 | locus YHR013C, strain ard1, stronger effect = lower value 1.04 | locus YHR027C, strain rpn1, stronger effect = lower value 1.02 | locus YHR030C, strain SLT2, stronger effect = lower value 1.01 and 1.02 | locus YHR079C, strain IRE1 (second series), stronger effect = lower value 1.01 | locus YHR079C, strain IRE1, stronger effect = lower value 1.03 | locus YHR094C, strain hxt1, stronger effect = lower value 1.01 | locus YHR129C, strain ARP1, stronger effect = lower value 0.999 | locus YHR142W, strain chs7, stronger effect = lower value 1.03 | locus YHR200W, strain rpn10, stronger effect = lower value 1.01 | locus YIL066C, strain RNR3, stronger effect = lower value 1.02 | locus YIL073C, strain SPO22, stronger effect = lower value 1.07 | locus YIL125W, strain kgd1, stronger effect = lower value 1 | locus YIR030C, strain dcg1, stronger effect = lower value 1.01 | locus YJL092W, strain hpr5, stronger effect = lower value 1.02 | locus YJL095W, strain BCK1 (second series), stronger effect = lower value 1.01 | locus YJL095W, strain BCK1, stronger effect = lower value 0.998 and 1.03 | locus YJL115W, strain asf1, stronger effect = lower value 1.03 | locus YJL129C, strain trk1, stronger effect = lower value 1.04 | locus YJL134W, strain LCB3, stronger effect = lower value 1 | locus YJL154C, strain vps35, stronger effect = lower value 1.02 | locus YJL164C, strain tpk1, stronger effect = lower value 1.01 | locus YJL166W, strain qcr8, stronger effect = lower value 1.03 | locus YJL168C, strain set2, stronger effect = lower value 1.01 | locus YJL187C, strain SWE1 (second series), stronger effect = lower value 1.01 | locus YJL187C, strain SWE1, stronger effect = lower value 1.02 | locus YJR043C, strain POL32, stronger effect = lower value 1.04
